# Assay results from ChEMBL document CHEMBL4513149, “CO-ADD screening of MMV (CH) - MMV compounds” (2021).
# Entries with a potency or affinity are not part of this list.
# Test system: Klebsiella pneumoniae
# Details: Concentration 20 uM; ASSAY_TEST Inhibition of Bacterial Growth; detection method Absorption (OD600); MEDIA CAMHB; plate type 384well; NBS; CORNING #3640; time 18 hr
row,SMILES,Inhibition [%]
1,CN(C)c1cc(NC(=O)Nc2ccccc2)c2ccccc2n1,-9.89
2,CCc1cc(=O)n(C)c(SC(C)C(=O)Nc2ccc(F)cc2)n1 (configuration not stated),3.6
3,CC1CCCN(C(=O)C(C)Nc2cc(Cl)ccc2N2CCOCC2)C1 (configuration not stated),10.27
4,CNc1snc(C)c1C(=O)NCCOc1ccc(OC)cc1,10.83
5,c1ccc(-c2cc(N3CCCCC3)c3ccccc3n2)nc1,14.97
6,Cc1cc(C)cc(COc2ccc3c(C)c(CCC(=O)O)c(=O)oc3c2C)c1,9.77
7,COc1ccc(Cn2cnc3c(-c4ccco4)nc(Cl)nc32)cc1,18.21
8,Cc1ncc(-c2ccnc(Nc3ccc(S(C)(=O)=O)cc3)n2)n1C(C)C [AZD-5438],16.86
9,CN1CCN(S(=O)(=O)c2ccc(-c3ccc4c(Nc5ncc(Cl)cn5)ccnc4c3)cc2)CC1,7.93
10,CC(C)(C)OC(=O)N1CCN(c2cc(-c3ccc(Oc4ccccc4)cc3)n[nH]2)CC1,20.96
11,CC(C)(C)OC(=O)N1CCC(Cn2nc(-c3cnc4ccccc4c3)c3c(N)ncnc32)CC1,15.77
12,CC(C)(C)n1nc(-c2ccccc2)c2c(N)ncnc21,1.67
13,Nc1ncc(-c2ccc(C(F)(F)F)nc2)cc1-c1ccc(C(F)(F)F)nc1,-7.95
14,CCS(=O)(=O)N(Cc1ccco1)Cc1cc2ccc(C)cc2nc1O,2.3
15,COc1ccc(CCN2CCC(NCc3cccc(N(C)C)c3)CC2)cc1,7.89
16,CC1(C)Cc2c(c(N3CCOCC3)nc3snc(Br)c23)CO1,3.58
17,O=C(N[C@H](Cc1ccccc1)C(=O)Nc1ccccc1N1CCOCC1)c1cccs1,11.64
18,Cl.O=C(Nc1ccc(N2CCNCC2)nc1)c1oc(-c2ccccc2)nc1C(F)(F)F,2.54

row,SMILES,Inhibition [%]
1,CC(C)NCC(=O)Nc1cccc(C(=O)Nc2cccc(C(F)(F)F)c2)c1,10.29
2,COc1ccc(C(=N)N)cc1-c1cn(-c2ccc(C(=N)N)cc2)nn1.Cl.Cl,8.73
3,Cc1cc2nc(NC(=O)C(C)(C)C)nc(Cl)c2n1Cc1ccc(Cl)cc1,1.22
4,CNC(=O)c1cc(S(=O)(=O)N2CCN(c3ccccn3)CC2)cs1,10.77
5,Cc1cc(OCC(=O)Nc2ccc(C(C)C)cc2)n(C)c(=O)c1C#N,-7.95
6,Cc1cc(OCC(=O)NCc2ccccc2)c2cc(Br)ccc2n1,6.14
7,O=C(Nc1nnc(S)s1)c1cc(Br)ccc1Cl,6.18
8,Cc1nc(-c2ccccn2)nc(NCCc2ccc(S(C)(=O)=O)cc2)c1Cl,10.15
9,Cc1nnc(NC(=O)c2cn(-c3ccccc3)nc2-c2ccccc2C)o1,13
10,Cc1cc(C)nc(-n2nc(C)cc2Nc2ccccc2)n1,15.33
11,CC(=O)Nc1ccc(-c2noc(CC3CCCN(Cc4cccc(F)c4C)C3)n2)cc1 (configuration not stated),14.96
12,Clc1ccc(-n2cc(COc3ccnc4ccccc34)nn2)cc1,12.62
13,Cc1ccc2oc(-c3cc(NC(=O)Cc4ccccc4)ccc3Cl)nc2c1,6.29
14,CCCn1nnc(NC(=O)COc2ccc(C3CCCCC3)cc2)n1,4.73
15,O=C(Nc1ccc(F)c(-c2nc3cc(-c4ccccc4)cnc3[nH]2)c1)N1CCCC1,7.38
16,Cc1nn2c(O)c3c(nc2c1-c1ccc(F)cc1)CCCC3,11.6
17,CC(C)(C)n1nc(Cc2ccc(F)c(Cl)c2)c2c(N)ncnc21,9.52
18,COc1ccc(-c2cnc3ccc(N4CCCC4)nn23)cc1OC,12.07

# Test system: Candida albicans
# Details: 20 µM
row,SMILES,Inhibition [%]
1,CN(C)c1cc(NC(=O)Nc2ccccc2)c2ccccc2n1,5.61
2,CCc1cc(=O)n(C)c(SC(C)C(=O)Nc2ccc(F)cc2)n1 (configuration not stated),0.76
3,CC1CCCN(C(=O)C(C)Nc2cc(Cl)ccc2N2CCOCC2)C1 (configuration not stated),5.64
4,CNc1snc(C)c1C(=O)NCCOc1ccc(OC)cc1,3.15
5,c1ccc(-c2cc(N3CCCCC3)c3ccccc3n2)nc1,-0.2
6,Cc1cc(C)cc(COc2ccc3c(C)c(CCC(=O)O)c(=O)oc3c2C)c1,6.48
7,COc1ccc(Cn2cnc3c(-c4ccco4)nc(Cl)nc32)cc1,6.94
8,Cc1ncc(-c2ccnc(Nc3ccc(S(C)(=O)=O)cc3)n2)n1C(C)C [AZD-5438],6.64
9,CN1CCN(S(=O)(=O)c2ccc(-c3ccc4c(Nc5ncc(Cl)cn5)ccnc4c3)cc2)CC1,4.17
10,CC(C)(C)OC(=O)N1CCN(c2cc(-c3ccc(Oc4ccccc4)cc3)n[nH]2)CC1,5.58
11,CC(C)(C)OC(=O)N1CCC(Cn2nc(-c3cnc4ccccc4c3)c3c(N)ncnc32)CC1,2.29
12,CC(C)(C)n1nc(-c2ccccc2)c2c(N)ncnc21,1.46
13,Nc1ncc(-c2ccc(C(F)(F)F)nc2)cc1-c1ccc(C(F)(F)F)nc1,5.26
14,CCS(=O)(=O)N(Cc1ccco1)Cc1cc2ccc(C)cc2nc1O,3.52
15,COc1ccc(CCN2CCC(NCc3cccc(N(C)C)c3)CC2)cc1,3.48
16,CC1(C)Cc2c(c(N3CCOCC3)nc3snc(Br)c23)CO1,13.1
17,O=C(N[C@H](Cc1ccccc1)C(=O)Nc1ccccc1N1CCOCC1)c1cccs1,3.1
18,Cl.O=C(Nc1ccc(N2CCNCC2)nc1)c1oc(-c2ccccc2)nc1C(F)(F)F,2.72

row,SMILES,Inhibition [%]
1,CC(C)NCC(=O)Nc1cccc(C(=O)Nc2cccc(C(F)(F)F)c2)c1,3.29
2,COc1ccc(C(=N)N)cc1-c1cn(-c2ccc(C(=N)N)cc2)nn1.Cl.Cl,3.44
3,Cc1cc2nc(NC(=O)C(C)(C)C)nc(Cl)c2n1Cc1ccc(Cl)cc1,3.57
4,CNC(=O)c1cc(S(=O)(=O)N2CCN(c3ccccn3)CC2)cs1,2.91
5,Cc1cc(OCC(=O)Nc2ccc(C(C)C)cc2)n(C)c(=O)c1C#N,4.91
6,Cc1cc(OCC(=O)NCc2ccccc2)c2cc(Br)ccc2n1,0.18
7,O=C(Nc1nnc(S)s1)c1cc(Br)ccc1Cl,4.73
8,Cc1nc(-c2ccccn2)nc(NCCc2ccc(S(C)(=O)=O)cc2)c1Cl,4.79
9,Cc1nnc(NC(=O)c2cn(-c3ccccc3)nc2-c2ccccc2C)o1,4.27
10,Cc1cc(C)nc(-n2nc(C)cc2Nc2ccccc2)n1,11.7
11,CC(=O)Nc1ccc(-c2noc(CC3CCCN(Cc4cccc(F)c4C)C3)n2)cc1 (configuration not stated),3.14
12,Clc1ccc(-n2cc(COc3ccnc4ccccc34)nn2)cc1,3.14
13,Cc1ccc2oc(-c3cc(NC(=O)Cc4ccccc4)ccc3Cl)nc2c1,14.6
14,CCCn1nnc(NC(=O)COc2ccc(C3CCCCC3)cc2)n1,21.8
15,O=C(Nc1ccc(F)c(-c2nc3cc(-c4ccccc4)cnc3[nH]2)c1)N1CCCC1,49.9
16,Cc1nn2c(O)c3c(nc2c1-c1ccc(F)cc1)CCCC3,3.69
17,CC(C)(C)n1nc(Cc2ccc(F)c(Cl)c2)c2c(N)ncnc21,4.75
18,COc1ccc(-c2cnc3ccc(N4CCCC4)nn23)cc1OC,4.32
